# From PubChem BioAssay (Tox21)
# Where “and” joins values, the source holds several entries; their conditions need not be identical. Equal entries are not always repeated. Inconclusive results are not listed. Entries that show only a call come without a potency. More than one record can exist for a structure, and the calls need not agree. Calls of active or inactive are those of the source. Unless noted, calls come from the whole dose curve; as a rule, active = well fitted curve in the direction sought with a large enough effect in the repeat runs; inconclusive = weak or mixed curves; inactive = no such curve, though single readings can be large; an effect the other way counts as inactive or inconclusive.
# What was measured:
# [1] = qHTS assay to identify small molecule antagonists of the estrogen receptor alpha (ER-alpha) signaling pathway using the BG1 cell line in the presence of 0.1 nM 17-beta-estradiol - cell viability counter screen (AID 1259241); settings: VM7Luc4E2 (BG1) viability, CellTiter-Fluor protease, 22 h, 0.1 nM estradiol agonist added; series mostly up to 92.4 µM; note: nearly all actives have a fitted effect of over 40% in size; note: potency is the fitted concentration of half-maximal effect
# Outline: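 In this screen, hormone-deprived VM7Luc4E2 cells were seeded at 4,000 per well, dosed with compound and 0.1 nM estradiol final, and incubated 22 hr at 37C and 5% CO2; fluorogenic live-cell protease signal reported viability.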
# [2] = qHTS assay to identify small molecule antagonists of the androgen receptor (AR) signaling pathway using the MDA cell line in the presence of 0.5 nM R1881 - cell viability counter screen (AID 1259242); settings: MDA-kb2 viability, CellTiter-Fluor protease fluorescence, 16 h; series mostly up to 92.4 µM; note: nearly all actives have a fitted effect of over 45% in size; note: potency is the fitted concentration of half-maximal effect
# Outline: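 Counter screen for cytotoxicity run in the same wells as the AR antagonist reporter screen: MDA-kb2 cells were treated 16 hr with test compounds and 0.5 nM R1881, then live-cell protease activity was measured by fluorescence.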
# [3] = molecular target: Estrogen receptor (Homo sapiens) (UniProt P03372); test: qHTS assay to identify small molecule antagonists of the estrogen receptor alpha (ER-alpha) signaling pathway using the BG1 cell line in the presence of 0.1 nM 17-beta-estradiol (AID 1259244); settings: VM7Luc4E2 (BG1) ERE-luciferase, antagonist mode, 0.1 nM E2, 22 h; series mostly up to 92.4 µM; note: nearly all actives have a fitted effect of over 50% in size; note: potency is the fitted concentration of half-maximal effect
# Outline: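 Cells: VM7Luc4E2, endogenous ER-alpha, 4x ERE-luc stable. Pre-culture 5 d, phenol red-free, charcoal-stripped FBS. Plated 24 h, compound + E2 0.1 nM final, 22 h 37C/5% CO2. Readout ONE-Glo luminescence.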
# [4] = qHTS assay to identify small molecule HDAC inhibitors (AID 1259364); settings: HCT-116 HDAC-Glo I/II luminescence, 2 h; series mostly up to 92.4 µM; note: nearly all actives have a fitted effect of over 45% in size; note: potency is the fitted concentration of half-maximal effect
# Outline: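 Luminescence from a cell-permeant luminogenic class I/II HDAC substrate reports endogenous deacetylase activity in intact HCT-116 cells treated with compounds for 2 h.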
# [5] = qHTS assay to identify small molecule HDAC inhibitors - cell viability counter screen (AID 1259365); settings: HCT-116 viability, CellTiter-Glo ATP luminescence, 2 h; series mostly up to 92.4 µM; note: nearly all actives have a fitted effect of over 50% in size; note: potency is the fitted concentration of half-maximal effect
# Outline: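 Measured quantity is CellTiter-Glo luminescence from wild-type HCT-116 cells after compound incubation of 2hr at 37C, 5% CO2; reagent developed 30min at room temperature.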
# [6] = qHTS assay to identify small molecule agonists of the sonic hedgehog signaling (Shh) pathway - cell viability counter screen (AID 1259366); settings: NIH/3T3 Gli1-Luc viability, CellTiter-Fluor, 24 h; series mostly up to 92.4 µM; note: nearly all actives have a fitted effect of over 50% in size; note: potency is the fitted concentration of half-maximal effect
# Outline: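 In quantitative high-throughput format, 3T3 Gli1-Luc cells were exposed to compounds for 24hr and multiplexed for viability using CellTiter-Fluor, incubated 1hr at 37C before the fluorescence read.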
# [7] = qHTS assay to identify small molecule antagonists of the sonic hedgehog signaling (Shh) pathway - cell viability counter screen (AID 1259367); settings: NIH/3T3 Gli1-Luc viability, CellTiter-Fluor, 24 h; series mostly up to 92.4 µM; note: nearly all actives have a fitted effect of over 55% in size; note: potency is the fitted concentration of half-maximal effect
# Outline: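 NIH/3T3-derived Gli1-Luc reporter cells (2,000 per well) rested 4 hr at 37 C, then received DMSO compounds plus conditioned medium. After 23 hr of treatment, CellTiter-Fluor was added for 1 hr at 37C and fluorescence read.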
# [8] = qHTS assay to identify small molecule agonists of the sonic hedgehog signaling (Shh) pathway (AID 1259368; calls by dose curve;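 note: NIH/3T3-derived 3T3Gli1-Luc cells carrying a stable Gli1-driven firefly luciferase reporter; nearly all actives have a fitted effect of over 15% in size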); settings: NIH/3T3 Gli1-Luc reporter, luciferase, 24 h; series mostly up to 92.4 µM
# Outline: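 3T3Gli1-Luc (NIH/3T3 clone, stable Gli1-Luc); 4 hr pre-incubation, then cpd in DMSO 24 hr, 37 C/5% CO2; luciferase reagent 30 min RT; luminescence.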
# [9] = qHTS assay to identify small molecule phospholipidosis (PLD) inducers (AID 1259344; active = well fitted curve in the direction sought with a large enough effect; an effect the other way counts as inactive or inconclusive); settings: HepG2 phospholipidosis, LipidTOX Red imaging, 24 h; series mostly up to 38.3 µM
# Outline: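 HepG2 cells on collagen I, attached 4 h at 37 C, were co-treated with compound and LipidTOX Red dye for 24 h at 37 C, then fixed with paraformaldehyde plus Hoechst 33342 and imaged by high-content microscopy for phospholipid accumulation.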
# Sequence of Estrogen receptor (Homo sapiens) (P03372 whole entry, looked up): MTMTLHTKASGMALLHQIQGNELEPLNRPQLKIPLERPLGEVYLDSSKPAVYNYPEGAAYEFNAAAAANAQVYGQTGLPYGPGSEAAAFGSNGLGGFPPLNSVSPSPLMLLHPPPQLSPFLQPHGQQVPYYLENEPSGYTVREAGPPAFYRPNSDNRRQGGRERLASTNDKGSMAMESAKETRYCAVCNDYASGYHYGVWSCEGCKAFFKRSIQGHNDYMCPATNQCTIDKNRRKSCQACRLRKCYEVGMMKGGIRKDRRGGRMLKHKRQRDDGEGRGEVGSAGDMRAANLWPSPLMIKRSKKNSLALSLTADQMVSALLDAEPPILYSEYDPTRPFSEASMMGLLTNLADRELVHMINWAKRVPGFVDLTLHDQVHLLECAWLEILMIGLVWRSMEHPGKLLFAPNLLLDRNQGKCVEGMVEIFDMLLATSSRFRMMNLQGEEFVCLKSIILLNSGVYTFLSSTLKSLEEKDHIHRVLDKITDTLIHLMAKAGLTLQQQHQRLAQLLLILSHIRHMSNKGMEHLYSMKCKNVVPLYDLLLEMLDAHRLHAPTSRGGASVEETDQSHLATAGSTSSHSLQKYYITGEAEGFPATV
SMILES,Potency [1],Potency [2],Potency [3],Potency [4],Potency [5],Potency [6],Potency [7],Potency [8],outcome [9],PLD induction [9]
C=C(C)C(=O)OCCCCOC(=O)C(=C)C,inactive,inactive,inactive,inactive,inactive,inactive,inactive,inactive,,
O=C(O)C(O)C(O)C(=O)O (centres undefined),inactive,inactive,inactive,inactive,inactive,inactive,inactive,inactive,,
Cc1cccc(C)c1NC1=NCCCS1,inactive,inactive,inactive,inactive,,inactive,,inactive,inactive,
NCCc1cc(O)c(O)cc1O,inactive,inactive,inactive,inactive,inactive,,inactive,inactive,inactive,
C[N+]1(CCC(C(N)=O)(c2ccccc2)c2ccccc2)CCCCC1,inactive,inactive,inactive,inactive,inactive,,inactive,inactive,inactive,
Cc1nnc(-c2ccccc2)c(=O)n1N,inactive,inactive,inactive,inactive,inactive,inactive,inactive,inactive,,
Oc1cccc(Cl)c1,inactive,inactive,inactive,inactive,inactive,inactive,inactive,inactive,,
CN1CC[C@]23c4c5ccc(O)c4O[C@H]2[C@@H](O)CC[C@H]3[C@H]1C5,inactive,inactive,inactive,inactive,inactive,inactive,,inactive,inactive,
CCCSP(=S)(OCC)Oc1ccc(SC)cc1 (centres undefined),inactive,inactive,inactive,inactive,inactive,inactive,inactive,inactive,,
CCCC[N+]1(C)[C@@H]2CC(OC(=O)[C@H](CO)c3ccccc3)C[C@H]1[C@@H]1O[C@@H]12 (some centres undefined),inactive,inactive,inactive,inactive,,inactive,inactive,inactive,inactive,
CCSCc1ccccc1OC(=O)NC,inactive,inactive,inactive,inactive,inactive,inactive,inactive,inactive,,
CCC(C)(C)O,inactive,inactive,inactive,inactive,inactive,inactive,inactive,,,
CC(Cc1ccccc1)NCc1ccccc1Cl (centres undefined),inactive,inactive,inactive,inactive,inactive,,inactive,inactive,inactive,
CC(C)c1ccc(NC(=O)N(C)C)cc1,inactive,inactive,inactive,24.3 µM (active),inactive,inactive,inactive,inactive,,
O=C(O)c1cc(I)cc(I)c1I,inactive,inactive,inactive,inactive,inactive,inactive,,,,
O=S(=O)(Cl)Cl,inactive,inactive,inactive,inactive,inactive,inactive,inactive,inactive,,
C#C[C@]1(O)CC[C@H]2[C@@H]3CCC4=CC(=O)CCC4=C3C=C[C@@]21CC,inactive,inactive,13.3 µM (active),inactive,inactive,,inactive,inactive,inactive,
CC[N+]1(CCOC(=O)C(O)(c2ccccc2)c2ccccc2)CCCCC1,inactive,inactive,inactive,inactive,inactive,,inactive,inactive,inactive,
CC(C)C1(C)N=C(c2ncccc2C(=O)O)NC1=O (centres undefined),inactive,inactive,inactive,inactive,inactive,inactive,,,,
CCOP(=S)(OCC)SCSc1cc(Cl)ccc1Cl,inactive,inactive,inactive,inactive,inactive,inactive,inactive,inactive,,
CC(C)OC(=O)Cc1ccccc1,inactive,inactive,inactive,inactive,inactive,inactive,inactive,,,

SMILES,Potency [1],Potency [2],Potency [3],Potency [4],Potency [5],Potency [6],Potency [7],Potency [8],outcome [9],PLD induction [9]
CCCCC(CC)COC(=O)c1c(Br)c(Br)c(Br)c(Br)c1C(=O)OCC(CC)CCCC (centres undefined),inactive,inactive,inactive,inactive,inactive,inactive,inactive,inactive,,
COc1cc(C[C@@H](C)N)c(OC)cc1Br,inactive,inactive,inactive,inactive,inactive,,inactive,inactive,inactive,
CCN(C(C)=O)c1cccc(-c2ccnc3c(C#N)cnn23)c1,inactive,inactive,inactive,inactive,,,inactive,inactive,inactive,
CNC(=O)Oc1cccc(N=CN(C)C)c1,inactive,inactive,inactive,inactive,,,inactive,inactive,,
CC(=O)OC(c1ccccc1)C(Cl)(Cl)Cl (centres undefined),inactive,inactive,inactive,inactive,inactive,inactive,inactive,inactive,,
CC(C)(C)c1ccc(CCOc2ncnc3ccccc23)cc1,inactive,inactive,inactive,inactive,,inactive,inactive,inactive,,
CCCC[N+](CCCC)(CCCC)CCCC,inactive,inactive,inactive,inactive,inactive,,,inactive,,
CCC(C)(C)c1ccc(O)c(C(C)(C)CC)c1,inactive,67.8 µM (active),inactive,inactive,,,inactive,inactive,,
COC(=O)Cc1ccccc1,inactive,inactive,inactive,inactive,inactive,inactive,inactive,inactive,,
CC(C)(C)CC(C)(C)c1ccc(O)cc1,inactive,inactive,,inactive,,48.6 µM (active) and inactive,,,inactive,
C[C@H]1[C@@H]2Cc3ccc(O)cc3[C@@]1(C)CCN2C,inactive,inactive,,inactive,inactive,inactive,inactive,inactive,inactive,
COc1ccc(C(O)(c2cncnc2)C2CC2)cc1 (centres undefined),inactive,inactive,inactive,inactive,inactive,inactive,inactive,inactive,,
NC(=S)c1c(Cl)cccc1Cl,inactive,inactive,inactive,inactive,inactive,,inactive,inactive,,
N#CC(C#N)=C(C#N)C#N,inactive,inactive,inactive,,,,,inactive,,
CC(C)(c1ccccc1)c1cc(-n2nc3ccccc3n2)c(O)c(C(C)(C)c2ccccc2)c1,inactive,inactive,inactive,inactive,,inactive,inactive,inactive,,
C[C@]12CC[C@H]3[C@@H](CCC4=CC(=O)CC[C@@H]43)[C@@H]1CC[C@@H]2OC(=O)CCc1ccccc1,inactive,inactive,,inactive,inactive,inactive,inactive,inactive,inactive,
O=C(Cc1ccccc1)c1ccccc1,inactive,inactive,inactive,27.3 µM (active),,,inactive,,,
CCC(C)Cl (centres undefined),inactive,inactive,inactive,inactive,,,inactive,,,
C[C@@H]1C[C@@H]([C@H](O)CC2CC(=O)NC(=O)C2)C(=O)[C@@H](C)C1,inactive,inactive,,inactive,inactive,2.16 µM (active),136 nM (active) and 969 nM (active),,,2.68% [at 7.66 µM] (inactive)
O=C1CC[C@@]2(O)[C@H]3Cc4ccc(O)c5c4[C@@]2(CCN3CC2CC2)[C@H]1O5,inactive,inactive,,inactive,inactive,inactive,,inactive,inactive,
C[C@H]1O[C@H](OC2[C@@H](O)[C@@H](O)C(O)[C@H](O)[C@H]2O)[C@@H](N)C[C@@H]1N=C(N)C(=O)O (some centres undefined),inactive,inactive,inactive,inactive,,inactive,inactive,inactive,,

SMILES,Potency [1],Potency [2],Potency [3],Potency [4],Potency [5],Potency [6],Potency [7],Potency [8],outcome [9],PLD induction [9]
C1CS1,inactive,inactive,inactive,inactive,inactive,,inactive,inactive,,
C=CC(=O)OCC,inactive,inactive,inactive,inactive,inactive,inactive,inactive,inactive,,
C=CC(=O)NC(C)(C)CC(C)=O,inactive,inactive,inactive,inactive,inactive,,inactive,inactive,,
CCCN(CCC)c1c([N+](=O)[O-])cc(C(C)C)cc1[N+](=O)[O-],inactive,inactive,inactive,inactive,,inactive,inactive,,,
C[N+](C)(C)CCOC(=O)C(O)(c1ccccc1)c1ccccc1,inactive,inactive,,inactive,inactive,inactive,inactive,,inactive,
CN(C)C(=O)Nc1cccc(OC(=O)NC(C)(C)C)c1,inactive,inactive,inactive,inactive,inactive,inactive,,inactive,,
CC[N+]1(C)CCCC(OC(=O)C(O)(c2ccccc2)c2ccccc2)C1 (centres undefined),inactive,inactive,,inactive,inactive,,inactive,inactive,inactive,
CC(Oc1cc(Cl)c(Cl)cc1Cl)C(=O)O (centres undefined),inactive,inactive,inactive,inactive,inactive,inactive,inactive,inactive,,
CC(C)CCON=O,inactive,inactive,,inactive,inactive,inactive,inactive,inactive,inactive,
CCCCCCCCCCCCN(C)C,inactive,inactive,inactive,inactive,inactive,,inactive,inactive,,
CCCCCl,inactive,inactive,,inactive,,,inactive,,inactive,
COc1ccc(C(=O)c2c(C)n(CCN3CCOCC3)c3ccccc23)cc1,inactive,inactive,,inactive,inactive,,,inactive,inactive,
CN(C)c1ccc(N=O)cc1,61.3 µM (active),48.7 µM (active) and 48.6 µM (active),43.4 µM (active) and inactive,inactive,inactive,,24.4 µM (active) and 27.3 µM (active),,,
[Cl-].[Cl-].[Hg+2],27.2 µM (active) and 21.7 µM (active),6.86 µM (active),,54.2 µM (active) and 34.4 µM (active),68.2 µM (active),,964 nM (active) and 1.93 µM (active),inactive,inactive,
CCCCC#N,inactive,inactive,inactive,inactive,,inactive,inactive,,,
COc1ccccc1N1CCNCC1,inactive,inactive,,inactive,,,,inactive,inactive,
O=C(NC(=O)c1cc(F)c(F)cc1Cl)Nc1cc(F)ccc1N1CCC(C(=O)O)CC1,inactive,inactive,inactive,inactive,,,inactive,,,
Cc1ccc2c(C)cccc2c1,inactive,inactive,inactive,inactive,,inactive,inactive,inactive,,
CCCCCCCCCCCCCCCl,inactive,inactive,inactive,inactive,,inactive,,,,
CCNC(=O)NC(=O)/C(C#N)=N/OC,inactive,inactive,inactive,inactive,inactive,inactive,,inactive,,
